# From PubChem BioAssay
# YjeE inh – qHTS Assay for Inhibitors of YjeE; 71,000 tested, 0.05% active; purified YjeE enzyme, qHTS inhibition assay; Potency, µM; tRNA threonylcarbamoyladenosine biosynthesis protein TsaE (Escherichia coli (strain …
#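 Purified YjeE (10 uM) with BODIPY Texas Red-labeled ADP probe (2 uM); compounds pin-transferred, 15 min at room temperature. Binding inhibition read as decreased fluorescence polarization; ADP titration as control.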
# Pol III holo inh – qHTS Assay for Inhibitors of DNA Polymerase III Holoenzyme System; reconstituted DNA polymerase III holoenzyme replication, biochemical; Potency, µM (titrated, usually from 57.1 µM), without a hit: top-dose activity change, negative = inhibition; 71,000 tested, 0.25% active; AID 603, 2007; further: potency means the concentration at half of the fitted maximal effect; on the % scale 0 is the no-effect control and ±100 the full control effect
#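 Reconstituted *E. coli* holoenzyme (0.35 nM Pol III, 1 nM beta, 154 nM SSB, 2 nM primase) was preincubated with compound for 15 min at RT. Synthesis on 1.4 nM ssM13Gori ran 35 min, then was stopped with PicoGreen/EDTA and read as dsDNA fluorescence.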
# BRCT PPI red – qHTS Assay for Inhibitors of BRCT-Phosphoprotein Interaction (Red Fluorophore); AID 892, 2007; BRCT-phosphopeptide binding, red fluorescence polarization; 75,000 tested, 0.03% active; Breast cancer type 1 susceptibility protein (Homo sapiens), P38398; Potency, µM (series often up to 76.9 µM), inactives show top-dose activity change, negative = inhibition, hits mostly inhibitors; further: on the % scale 0 is the no-effect control and ±100 the full control effect
#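 Rhodamine-labelled pBACH1 10-mer (100 nM) bound to BRCT domain (100 nM) at pH 7.3; compounds incubated 12 min room temperature, polarization read. Free peptide defines full inhibition; unlabelled decapeptide titrated as control.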
# BRCT inh green – qHTS Assay for Inhibitors of BRCT-Phosphoprotein Interaction (Green Fluorophore); BRCA1 BRCT-phosphopeptide binding, green fluorescence polarization; Potency, µM (top dose mostly 76.9 µM), for the others: at the highest dose activity change, negative = inhibition, hits mostly inhibitors; AID 875, 2007; 75,000 tested, 0.05% active;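 further: potency means the concentration at half of the fitted maximal effect; plate controls were peptide without protein for full effect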
#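 Compounds were incubated for 12 min at room temperature with a complex of 100 nM fluorescein-tagged pBACH1 decapeptide and 250 nM His-tagged BRCT protein. Buffer was phosphate pH 7.3 with EDTA, DTT and Tween 20. Disruption of binding lowers the polarization signal.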
# HEK293 cAMP cs – qHTS Assay for Agonists of the Thyroid Stimulating Hormone Receptor: Activators of Intracellular cAMP Concentrations in Parental HEK 293; parental HEK293 CNG cAMP sensor, membrane potential fluorescence; Potency, µM (series often up to 57.1 µM), without a hit: at the top dose activation, actives largely listed as activators; 73,000 tested, 2.5% active; AID 938, 2007; further: potency means the concentration at half of the fitted maximal effect; % of control where 0% means no effect; nearly all actives have a fitted effect of over 55% in size
#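 Parental HEK 293 cells stably expressing a modified CNG channel (no TSHR) report cAMP rise as membrane depolarization. Membrane potential dye with 100 uM RO 20-1724 was loaded for 60 min at room temperature, then compound added for 30 min; fluorescence read at 590 nm.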
# TSHR ag – qHTS Assay for Agonists of the Thyroid Stimulating Hormone Receptor | Potency, µM (doses to about 57.1 µM), without a hit: at the highest dose activation, most hits filed as activators | HEK293-CNG-TSHR cells (CNG channel as cAMP sensor), membrane potential dye, cAMP | AID 926, 2007 | Thyrotropin receptor (Homo sapiens), P16473 | 73,000 tested, 0.48% active; active means well fitted activation curve with a large enough effect in the main read-out, with a control signal flat, not every such curve was filed as active; inconclusive means small, poorly fitted or top-dose-only effect, or a change in a side signal; inactive means no such curve, though single readings can be large or run the other way; % of control where 0% means no effect;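 further: the control signal comes from parental cells without the receptor; potency means the concentration at half of the fitted maximal effect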
#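 HEK 293 cells stably expressing TSHR and a modified CNG channel, with CNG-only parental cells as counterscreen, were preloaded 60 min at room temperature with membrane potential dye containing 100 uM RO 20-1724. Compound exposure was 30 min, and depolarization was read as fluorescence at 590 nm.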
# Active calls of the source: *; i = inactive; ? = inconclusive; nt = no result given; [ ] = remark or other dose. The list is not random: actives were taken first. Their share in the collection is about 3.2%. Unless noted, the call rests on the fitted dose curve; in most records, active means well fitted curve in the direction sought with a large enough effect; inconclusive means small, poorly fitted or top-dose-only effect, or another doubt; inactive means no such curve, though single readings can be large; an effect the other way counts as inactive or inconclusive.
SMILES,YjeE inh,Pol III holo inh,BRCT PPI red,BRCT inh green,HEK293 cAMP cs,TSHR ag
Cc1cc(C)nc(SCc2nnc(SCc3ccccc3Cl)o2)n1,i,-4%,-3%,-6%,20µM*,?
c1ccc(CSc2nnc(-c3ccncc3)o2)cc1,i,-2%,-2%,0%,9%,6%
CC(C)OC(=O)CSc1nnc(Cc2ccccc2)n1Cc1ccco1,i,2%,-3%,-1%,5µM*,?
C=CCc1ccccc1OCC(O)CN1CCN(c2ccc(C)cc2)CC1 (configuration not stated),i,-3%,-2%,2%,5%,0%
N#CC(=NCCO)C1=C(O)c2ccccc2C1=O,i,1%[11.4 µM],0%[15.4 µM],0%[15.4 µM],0%[11.4 µM],-8%[11.4 µM]
CCCCOc1ccccc1NC(=O)Cn1c(-c2nonc2N)nc2ccccc21,i,-3%,-1%,8%,6.3µM*,?
Cc1ccc(Cl)cc1NC(=O)CC(O)(C(F)(F)F)C(F)(F)F,i,-4%,-1%,0%,6.3µM*,?
COc1ccc(C(=O)N(Cc2nc(-c3ccc(C)cc3)no2)C(C)C)cc1OC,i,-3%,-2%,2%,4%[11.4 µM],28%
Cc1ccc(Cl)cc1NC(=O)Cn1cccc1,i,-3%,-1%,0%,22%,4%[11.4 µM]
CCCCCOc1ccc(C(=O)N(Cc2ccco2)C2CCS(=O)(=O)C2)cc1 (configuration not stated),i,-5%,1%,1%,25µM*,?
Cn1c(C(=O)NCCCN2CCOCC2)cc2c(=O)n(C)c3ccccc3c21,i,?,-6%,6%,0%,8%
CCOc1ccccc1CN(Cc1ccco1)S(=O)(=O)c1ccc(-n2cnnn2)c(OC)c1,i,-3%,-3%,-2%,10µM*,?
CCC(C)(C)NC(=O)CC(c1ccc(OC)cc1)n1cccc1 (configuration not stated),i,1%,1%,-3%,12%,26%
O=C(Nc1cccc2c1CCCC2)c1ccc(Br)o1,i,-2%,-3%,-1%,25µM*,?
CCNc1nc(NC(C)C)nc(N(C#N)CCOc2ccc(Cl)cc2Cl)n1,i,3%,-2%,1%,32µM*,?
O=C(O)c1ccc(-n2nnnc2Oc2ccccc2C(=O)N2CCOCC2)cc1,i,-2%,2%,-3%,1%,0%
CN(C)C(=O)c1ccc(-c2ccc3ncnc(Nc4ccc(F)cc4)c3c2)cc1,i,-3%,2%,1%,-12%,3%
COc1ccc2nc3cc(Cl)ccc3c(Nc3ccc(O)c(CN4CCN(C)CC4)c3)c2c1,i,5µM*,1%[15.4 µM],-2%[15.4 µM],-31%[11.4 µM],?
CC(=O)c1sc(NC(=O)C2(F)C(F)(F)C(F)(F)C(F)(F)C(F)(F)C2(F)F)nc1C,i,2%,0%,-2%,13µM*,?
Cc1nc2ccccc2c(=O)n1/N=C/c1ccc(N(C)C)cc1,i,0%,0%,-2%,1%,0%
CC1=C(C(=O)Nc2ccccc2)C(c2ccc3c(c2)OCO3)C2=C(CCCC2=O)N1 (configuration not stated),i,-5%,-1%,-3%,16µM*,?
COc1ccc(C2C(=O)N(C3CCCCC3)CC(=O)N2Cc2ccc3c(c2)OCO3)cc1 (configuration not stated),i,1%,1%,-1%,18%,26%
CC1CCc2c(sc3ncn4c(SCC(=O)NCc5ccco5)nnc4c23)C1 (configuration not stated),i,-2%,-2%,4%,25µM*,?
O=C(CSc1nc2ccccc2c(=O)n1Cc1ccco1)NCc1ccccc1,i,-2%,0%,-2%,25µM*,?
Cc1ccc(Cl)cc1N1CCN(C(c2ccc(C#N)cc2)c2nnnn2C2CCCC2)CC1 (configuration not stated),i,-2%,0%,-2%,1.3µM*,?
SMILES,YjeE inh,Pol III holo inh,BRCT PPI red,BRCT inh green,HEK293 cAMP cs,TSHR ag
CCN(CC)C(c1ccc(F)cc1)c1nnnn1C1CCCCC1 (configuration not stated),i,0%,-3%,0%,17%,7%
c1ccc(COn2nnc3ccccc32)c(COn2nnc3ccccc32)c1,i,-5%,0%,5%,25µM*,?
O=C(NCc1ccco1)c1sc(=S)n2c1[nH]c(=O)c1ccccc12,i,-16%,-6%,-9%,25µM*,?
Cc1ccc(-c2nnn(CC(=O)N(Cc3ccccc3)C(C(=O)NC(C)(C)C)c3ccncc3)n2)o1 (configuration not stated),i,-6%,0%,-1%,28%,29%
COc1ccc(-c2nc3cnc(N4CCOCC4)nc3n(CCc3ccccc3)c2=O)cc1,i,-8%,0%,-2%,22%,7%
CCCCCC1=C2CNC(Cc3ccccc3)(C(=O)OC)C=C2C(C)C1=O (configuration not stated),i,12%,-2%,0%,?,?
CCCCOc1ccc(S(=O)(=O)n2c(C)nc3ccccc32)cc1,i,-2%[11.4 µM],0%,1%,3.2µM*,?
COc1cc(C2N(c3cccc(Cl)c3)C(=O)C3CCCN32)cc(OC)c1OC (configuration not stated),i,-1%,2%,-1%,18%,-4%
O=C(CSc1nnc(-c2cccs2)n1Cc1ccco1)Nc1ccc2c(c1)OCO2,i,-2%,-1%,2%,?,?
CCN(CC)CCOC(=O)c1c(C)oc2ccc(O)cc12,i,-2%,1%,-1%,27%,13%
O=c1cc(-c2ccccc2O)oc2c(O)c(O)ccc12,i,0.5µM*,-1%,-2%,-3%,-6%
CCOC(=O)Cn1c(-c2nonc2NC(=O)c2ccccc2F)nc2ccccc21,i,-2%,1%,4%,11%,1%
COc1cccc2[nH]c3c(N4CCCC(C)C4)ncnc3c12 (configuration not stated),i,-14%,1%,-3%,-24%,-74%
O=C(CCCCn1c(=O)c2ccccc2n(Cc2ccc(F)cc2Cl)c1=O)NCc1ccco1,i,-2%,-3%,0%,?,?
